# The list is not random: actives were taken first. Their share in the collection is about 3.1%.
# AF4-AF9 inh: blocks AF4 peptide binding to human AF9. P42568. AlphaScreen, biotin-AF4 peptide binding to FLAG-AF9. inhibition, % at 10 µM. 0.47% of 350,000 active. AID 651704;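 active = every replicate reaching a set inhibition limit, whatever the replicate mean, cut at about 25% in these data; inconclusive = mean inhibition reaches that limit but some replicates miss it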;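 also: 0% = plate neutral control median and 100% = total signal loss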
# RAD52 inh: blocks human RAD52 DNA annealing; recombinant RAD52 DNA annealing, FRET fluorescence; inhibition, % at 18.7 µM; 0.46% of 360,000 active; AID 651710;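 active = every replicate showing at least 50% inhibition; inconclusive = mean inhibition at least 50% but not in every replicate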
# GSIS activator: GLuc luminescence reporter in INS-1E cells, primary screen for activators of glucose-dependent secretion of insulin | INS-1E GLuc reporter insulin secretion, 2-3 h | 0.61% of 370,000 active | AID 743287 | activation, % at 16.6 µM;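 active = lowest replicate activation of at least 40%, so every replicate reaches that level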;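 also: 0% = median of neutral control wells and 100% = median of IBMX positive control wells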
# DENV2 CPE rescue: DENV2-induced cell death inhibition | DENV2-infected cells, cytopathic effect rescue, plate reader | CPE inhibition, % at 9.99 µM | 1.7% of 350,000 active; in the data active = CPE inhibition above about 20%, passing the limit was not always enough; inconclusive = no clear call, values can overlap the other calls; tested in BHK-21 cells;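 also: 0% = median of neutral control wells and 100% = median of positive control wells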
# RAD54 branch: blocks human RAD54 Holliday junction branch migration. Q92698. FAM/BHQ fluorescence. inhibition, % at 10.4 µM. 0.14% of 360,000 active. AID 602329;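 active = mean normalized replicate activity at least 40 and at least half of replicates scoring 40 or more; inconclusive = only one of the two criteria met; inactive = mean below 40 and under half of replicates reaching 40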;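 also: 0% = median of neutral control wells and 100% = median of positive control wells; inhibitors cause a drop in the FAM fluorescence signal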
# Target sequence (Q92698 whole entry, looked up): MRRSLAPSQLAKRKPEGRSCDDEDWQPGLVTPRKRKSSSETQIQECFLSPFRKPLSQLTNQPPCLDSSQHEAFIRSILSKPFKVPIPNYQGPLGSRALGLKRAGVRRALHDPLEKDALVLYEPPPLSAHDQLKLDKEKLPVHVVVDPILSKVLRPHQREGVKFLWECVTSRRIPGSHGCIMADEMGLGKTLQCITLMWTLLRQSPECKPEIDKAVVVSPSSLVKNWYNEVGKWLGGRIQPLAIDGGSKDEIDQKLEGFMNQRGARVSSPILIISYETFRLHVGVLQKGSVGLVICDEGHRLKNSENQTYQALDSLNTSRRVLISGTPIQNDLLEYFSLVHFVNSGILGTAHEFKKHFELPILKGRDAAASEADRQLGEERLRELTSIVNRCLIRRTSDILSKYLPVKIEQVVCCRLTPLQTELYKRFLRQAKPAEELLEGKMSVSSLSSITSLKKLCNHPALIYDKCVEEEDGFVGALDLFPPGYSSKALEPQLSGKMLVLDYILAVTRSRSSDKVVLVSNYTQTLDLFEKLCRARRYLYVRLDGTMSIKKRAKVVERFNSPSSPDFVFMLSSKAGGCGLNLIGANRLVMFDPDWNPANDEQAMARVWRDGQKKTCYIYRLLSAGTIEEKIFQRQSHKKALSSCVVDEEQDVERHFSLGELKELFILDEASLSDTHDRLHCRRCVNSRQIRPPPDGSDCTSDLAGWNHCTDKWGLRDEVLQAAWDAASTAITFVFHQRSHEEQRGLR
# dFosB activator: mouse delta FosB homodimer activation; activation, % at 25 µM; purified delta FosB, TAMRA-CDK5 oligo fluorescence polarization; percent of positive-control signal above neutral wells; 0.99% of 340,000 active; P13346;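 active = mean activation above about 17%, with every replicate also reaching it, limit read from the data, passing the limit was not always enough; inconclusive = only one of the two conditions met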
# * = called active by the depositor; u = inconclusive; x = no result shown.
SMILES,AF4-AF9 inh,RAD52 inh,GSIS activator,DENV2 CPE rescue,RAD54 branch,dFosB activator
Cc1ccc(OCCNCc2ccccc2)c(C)c1,4.2,12.8,19.5,12.5,-0.3,-2.6
Cc1noc(C)c1S(=O)(=O)Nc1ccc2c(c1)C(=O)N([C@H](C)CO)C[C@H](C)[C@H](CN(C)C(=O)c1ccccc1)OCCCC[C@@H](C)O2,-5.9,12.8,16.4,-0.5,-5.9,x
C[C@H](CO)N1C[C@H](C)[C@@H](CN(C)C(=O)C2CCCCC2)Oc2ncc(-c3cccc(F)c3)cc2C1=O,-0.8,3.3,-7.0,-3.3,-5.7,x
COc1ccc(-c2ccc3c(c2)[C@@H]2[C@@H](CCN2C(=O)NC2CCCC2)[C@H](CO)N3C)cc1,36.2*,-0.9,-27.8,-11.8,x,x
O=S(=O)(c1ccc(F)cc1)N1CC[C@H]2[C@H](CO)Nc3ccc(-c4ccccc4F)cc3[C@H]21,1.5,10.9,-2.8,42.8*,-8.5,x
OCC[C@H]1C[C@@H](O)[C@H](O)[C@@]2(CCc3ccccc3CO2)O1,x,-13.7,-4.1,48.0*,-18.6,5.0
O=C(NCCN1CCOCC1)c1ccc2c(c1)N(Cc1ccc(F)cc1)C(=O)CS2,1.5,-2.3,x,63.6*,-2.7,-7.4
CN1CCN(C(=O)C[C@H]2CC[C@@H]3[C@H](COc4ccc(NC(=O)C5CCC5)cc4C(=O)N3C)O2)CC1,-16.2,10.7,1.9,12.0,x,x
C[C@H](CO)N1C[C@H](C)[C@H](CN(C)C(=O)Nc2ccccc2)Oc2ccc(NC(=O)CCCCCC(=O)Nc3ccccc3N)cc2C1=O,-0.1,4.5,-9.0,52.2*,x,x
Nc1nonc1-n1nnc(C(=O)N/N=C/c2cc(Br)ccc2O)c1CNc1ccccc1,0.4,-9.5,-1.3,17.2,-5.1,51.8*
CC(/C=N/NC(=O)c1c(Br)cnn1C)=C\c1ccccc1,x,x,-13.0,x,x,-11.2
O=C1CC(Sc2nnc(-c3ccccc3)o2)C(=O)N1c1ccccc1 (stereo not drawn),x,x,86.5*,x,-1.5,-3.1
O=C(CCSCCC(=O)NN=Cc1ccccc1O)NN=Cc1ccccc1O,-1.8,-0.6,2.4,-1.0,x,35.6*
CN1C(=O)c2cc(NC(=O)C3CCCC3)ccc2OC[C@H]2O[C@@H](CC(=O)NCC3CC3)CC[C@@H]21,-1.3,0.0,7.3,32.4*,-5.3,x
N#CC[C@H](c1ccccc1)N1CCN(Cc2ccccc2)CCC1=O,-0.3,-22.9,4.6,60.1*,-4.2,-2.9
COc1ccc(CCNC(=O)COC(=O)c2ccccc2NCCO)cc1OC,-12.6,1.6,83.0*,17.8,-13.2,-0.6
C/C=C/c1cnc2c(c1)C(=O)N([C@@H](C)CO)C[C@H](C)[C@H](CN(C)Cc1cncnc1)O2,-20.1,-11.4,5.9,37.2*,0.7,x
C/C=C/c1ccc2c(c1)O[C@H](CNC)[C@@H](C)CN([C@H](C)CO)S2(=O)=O,x,x,8.4,x,x,x
CC=Cc1ccc2n(c1=O)C[C@@H]1[C@@H](CO)[C@H](C(=O)NCCc3cn(C)cn3)[C@H]2N1C(=O)C1CC1 (mixture of isomers),0.4,14.4,6.0,4.8,9.5,x
CO[C@@H]1CN(C)C(=O)c2ccc(NC(=O)C3CCC3)cc2OC[C@H](C)N(Cc2ccc(F)cc2)C[C@@H]1C,2.8,0.4,-16.8,0.3,-6.2,x
CCN(CC(=O)Nc1ccc(NC(C)=O)cc1)C(=O)Cc1ccccc1F,-2.9,-0.2,-1.5,-8.7,5.9,-0.9
CCCNC(=O)C[C@@H]1C[C@@H]2c3cc(NS(=O)(=O)c4cccc(OC)c4)ccc3O[C@@H]2[C@H](CO)O1,-5.7,-6.5,-0.7,4.9,16.5,x
CCCC#Cc1ccc([C@H]2[C@@H](CO)N(C(C)=O)[C@H]2CN(C)C(=O)C2CC2)cc1,-1.3,x,-6.9,4.4,x,x
O=C(C[C@H]1CC[C@H]2[C@@H](COC[C@@H](O)CN2C(=O)c2cccnc2)O1)Nc1ccc(-c2ccccc2)cc1,2.8,1.9,-11.9,-3.9,-0.7,x
COc1ccc(-c2cn(CC[C@@H]3CC[C@H](NC(=O)NC(C)C)[C@H](CO)O3)nn2)cc1,-1.9,11.5,1.8,12.5,0.2,x
SMILES,AF4-AF9 inh,RAD52 inh,GSIS activator,DENV2 CPE rescue,RAD54 branch,dFosB activator
CN(c1ccccc1)c1ncnc2c1ncn2C,-1.6,-9.7,1.4,88.7*,-1.4,1.2
CC(C)NC(=O)N(C)C[C@@H]1Oc2ccc(NS(=O)(=O)c3ccc(Cl)cc3)cc2C(=O)N([C@H](C)CO)C[C@H]1C,-2.9,11.3,5.5,-5.2,-3.1,x
O=C(O)c1ccccc1NCCO,-2.8,-21.1,8.8,-4.3,x,5.0
CCSc1nc2[nH]ncc2c(=O)[nH]1,x,x,28.4,x,x,7.4
COc1ccc(NC(=O)Nc2ccc3c(c2)C(=O)N([C@@H](C)CO)C[C@@H](C)[C@@H](CN(C)S(=O)(=O)c2ccc(F)cc2)OCCCC[C@@H](C)O3)cc1,-1.3,15.7,-8.2,30.0*,2.0,x
COc1ccc2c3c([nH]c2c1)[C@H](CO)N(C(=O)C1CC1)CC31CN(C(=O)NC(C)C)C1,2.2,-0.4,20.6,29.7*,x,x
CCc1ccccc1NC(=O)c1nnn(CC(=O)Nc2ccccc2C)c1N,x,x,x,x,-11.2,-0.6
CN(C)CC(=O)Nc1ccc2c(c1)[C@@H]1C[C@H](CC(=O)N3CCOCC3)O[C@H](CO)[C@@H]1O2,x,x,7.3,13.4,-13.0,x
Nc1nonc1-n1nnc(C(=O)N/N=C/c2ccc(OCc3ccc(F)cc3)cc2)c1COc1ccccc1,-34.3,-4.2,23.0,-0.7,7.6,u
CO[C@H]1CN(C)C(=O)c2cc(NS(=O)(=O)c3ccccc3)ccc2OC[C@H](C)NC[C@H]1C,-1.1,3.2,9.7,1.2,7.5,x
C[C@H](CO)N1C[C@H](C)[C@H](CN(C)Cc2ccc(-c3ccccc3)cc2)Oc2ccc(NC(=O)Nc3ccc4c(c3)OCO4)cc2C1=O,1.6,31.0,8.2,24.3*,-0.5,x
C[C@H](CO)N1C[C@H](C)[C@@H](CN(C)Cc2ccccc2)Oc2c(NS(=O)(=O)c3ccc(Cl)cc3)cccc2C1=O,0.1,-0.8,4.5,1.5,3.3,x
C[C@H](CO)N1C[C@H](C)[C@@H](CN(C)C(=O)C2CCC2)Oc2ncc(C#CCc3ccccc3)cc2C1=O,0.1,9.1,29.9,60.2*,-5.9,x
O=C(Nc1ccc(N2CCCCC2)cc1)c1ccc(F)cc1F,-0.3,-12.1,x,10.4,5.3,-2.3
COCC(=O)N(C)C[C@H]1Oc2cc(C#CCN(C)C)ccc2S(=O)(=O)N([C@@H](C)CO)C[C@@H]1C,-3.0,9.1,13.1,10.7,2.0,x
C[C@@H]1CN([C@@H](C)CO)C(=O)c2cc(NC(=O)C3CCCCC3)ccc2O[C@@H]1CN(C)S(C)(=O)=O,-3.8,10.2,19.5,3.7,-1.2,x
CCS(=O)(=O)Nc1ccc2c(c1)C(=O)N(C)[C@H]1CC[C@H](CC(=O)NCCCN3CCOCC3)O[C@H]1CO2,-1.5,-15.0,2.7,u,0.0,x
O=C(C[C@@H]1C[C@H]2c3cc(NC(=O)C4CCC4)ccc3O[C@H]2[C@@H](CO)O1)NCc1ccc(Cl)cc1,1.1,-5.6,24.2,0.6,-3.6,x
